# Measured values as given in PubChem BioAssay (Tox21).
# Results filed as inconclusive are left out. Entries that show only a call come without a potency. Activity calls are given as the source filed them. Calls follow the shape of the full dose curve.
# Target: Retinoic acid receptor RXR-alpha (Homo sapiens) (UniProt P19793)
# Experiment: qHTS assay to identify small molecule agonists of the RXR signaling pathway (AID 1159527); also: nearly all actives have a fitted effect of over 35% in size
# Details: HEK293T RXRa-UAS-bla, beta-lactamase ratio, 16 h; series mostly up to 76.8 µM
# Outline: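 16 hr incubation of compound-treated RXR-alpha-UAS-bla HEK 293T cells (2% charcoal-stripped FBS, 37 C) preceded a 2 hr room-temperature LiveBLAzer FRET substrate step and blue/green fluorescence measurement.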
# Potency is read from the fitted curve at half-maximal effect.
# Retinoic acid receptor RXR-alpha (Homo sapiens), sequence (P19793 whole entry, looked up): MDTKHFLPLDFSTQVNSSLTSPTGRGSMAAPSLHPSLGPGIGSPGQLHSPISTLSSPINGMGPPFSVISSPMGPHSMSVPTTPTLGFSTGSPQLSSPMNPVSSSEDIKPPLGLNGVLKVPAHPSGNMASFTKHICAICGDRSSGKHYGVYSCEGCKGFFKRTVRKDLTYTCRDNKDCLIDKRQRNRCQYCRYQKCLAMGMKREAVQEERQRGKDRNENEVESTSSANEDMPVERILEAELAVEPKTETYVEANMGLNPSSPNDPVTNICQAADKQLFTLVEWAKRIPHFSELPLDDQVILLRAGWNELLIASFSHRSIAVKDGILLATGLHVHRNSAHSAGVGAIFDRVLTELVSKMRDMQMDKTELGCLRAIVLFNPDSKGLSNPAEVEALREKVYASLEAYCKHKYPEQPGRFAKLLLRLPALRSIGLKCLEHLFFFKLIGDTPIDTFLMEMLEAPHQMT
row,Structure (SMILES),Potency
1,CCN(CC)c1nc(C)cc(OP(=S)(OC)OC)n1,inactive
2,O=P(O)(Oc1ccccc1)Oc1ccccc1,inactive
3,C#C[C@]1(O)C=C[C@H]2[C@@H]3CCC4=CC(=O)CC[C@@H]4[C@H]3CC[C@@]21CC,inactive
4,ClC(Cl)C(Cl)Cl,inactive
5,CC(CC(C#N)(c1ccccc1)c1ccccc1)N(C)C (stereo not given),inactive
6,CN(C)CCc1ccc(O)cc1,inactive
7,C(CCOCC1CO1)COCC1CO1 (stereo not given),inactive
8,CCCCC(=O)Cl,inactive
9,CCCCOC(=O)c1ccccc1N,inactive
10,Cc1ncc(CNC(=O)N(CCCl)N=O)c(N)n1,inactive
11,CCCCCCI,inactive
12,ClCCOCOCCCl,inactive
13,ClCC(Cl)Cl,inactive
14,CSc1nc(N=[N+]=[N-])nc(NC(C)C)n1,inactive
15,O=C1OC(c2ccc(O)c(S(=O)(=O)O)c2)(c2ccc(O)c(S(=O)(=O)O)c2)c2c(Br)c(Br)c(Br)c(Br)c21,inactive
16,Nc1c(Br)cc([N+](=O)[O-])cc1[N+](=O)[O-],inactive
17,c1cc2c(c(N3CCNCC3)c1)OCCO2,inactive
18,CCC(C)n1c(=O)[nH]c(C)c(Br)c1=O (stereo not given),inactive
19,CC(C)(C)NCC(O)c1cc(Cl)c(N)c(Cl)c1 (stereo not given),inactive
20,COC(=O)c1c(C(F)F)nc(C(F)(F)F)c(C2=NCCS2)c1CC(C)C,inactive
21,C1CCC(C2CCCCC2)CC1,38.9 µM (active)
22,Cc1nnc2n1-c1sc(CCC(=O)N3CCOCC3)cc1C(c1ccccc1Cl)=NC2,inactive
23,c1coc(-c2nc3ccccc3[nH]2)c1,inactive
24,Cc1ncsc1CCCl,inactive
25,CC1CCC(=O)O1 (stereo not given),inactive
